{
  "source": "paper PMC4336329",
  "about": "(PLoS ONE, 2015)",
  "note": "Among all 310,000 compounds or so, about 14,000 (4.5%) showed an effect of 50% or more. Effects have a minus sign here. This is one part of a sample in which strong results are shown more often than they occur.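 Also: peak tail current of the secondary pulse compared with the same well before compound.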",
  "data": [
    {"biological_target": "human ether-à-go-go-related gene (hERG) potassium channel (human, UniProt Q12809)", "sequence (Q12809 whole entry, looked up)": "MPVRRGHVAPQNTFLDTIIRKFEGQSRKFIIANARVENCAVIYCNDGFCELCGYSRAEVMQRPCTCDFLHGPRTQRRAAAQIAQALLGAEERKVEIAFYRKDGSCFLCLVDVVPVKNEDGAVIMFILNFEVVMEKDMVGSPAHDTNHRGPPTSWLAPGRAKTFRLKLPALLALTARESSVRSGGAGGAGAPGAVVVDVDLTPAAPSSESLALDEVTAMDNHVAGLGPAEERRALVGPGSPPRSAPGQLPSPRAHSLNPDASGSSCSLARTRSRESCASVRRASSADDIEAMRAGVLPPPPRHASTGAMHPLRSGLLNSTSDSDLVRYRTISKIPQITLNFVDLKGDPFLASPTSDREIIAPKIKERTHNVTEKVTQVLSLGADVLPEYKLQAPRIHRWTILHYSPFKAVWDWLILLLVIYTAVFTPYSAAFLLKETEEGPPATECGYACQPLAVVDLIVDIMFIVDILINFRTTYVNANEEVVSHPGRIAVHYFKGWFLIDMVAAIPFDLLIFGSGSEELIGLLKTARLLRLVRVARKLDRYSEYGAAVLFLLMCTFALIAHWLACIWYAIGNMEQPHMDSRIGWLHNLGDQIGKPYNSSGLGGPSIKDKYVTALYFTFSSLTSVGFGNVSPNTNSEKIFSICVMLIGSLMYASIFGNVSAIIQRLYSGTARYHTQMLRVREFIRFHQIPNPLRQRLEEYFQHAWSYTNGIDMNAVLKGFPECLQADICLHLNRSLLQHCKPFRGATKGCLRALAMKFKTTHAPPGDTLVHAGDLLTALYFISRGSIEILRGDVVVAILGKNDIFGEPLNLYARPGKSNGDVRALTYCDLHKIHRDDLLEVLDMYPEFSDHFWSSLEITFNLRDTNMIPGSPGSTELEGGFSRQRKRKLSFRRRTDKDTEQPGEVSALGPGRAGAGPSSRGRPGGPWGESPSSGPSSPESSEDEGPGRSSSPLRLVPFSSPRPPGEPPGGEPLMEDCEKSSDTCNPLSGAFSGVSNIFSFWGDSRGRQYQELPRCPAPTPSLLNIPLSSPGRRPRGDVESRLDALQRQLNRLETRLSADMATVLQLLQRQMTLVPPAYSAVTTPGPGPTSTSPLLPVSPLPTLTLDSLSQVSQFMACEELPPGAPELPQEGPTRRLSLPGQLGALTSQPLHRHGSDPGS", "assay": "primary screen, population patch clamp on CHO cells stably expressing hERG; higher = less effect of the substance", "units": {"hERG current change (%, negative = inhibition) at 10uM": "%"}, "values": [
      {"smiles": "Cn1c(=O)c2c(nc(OCc3ccccc3)n2C)n(C)c1=O", "hERG current change (%, negative = inhibition) at 10uM": 4.72},
      {"smiles": "CCc1ccc2oc(-c3ccc(OC)cc3)cc(=[NH+]c3c(C)n(C)n(-c4ccccc4)c3=O)c2c1.F[B-](F)(F)F", "hERG current change (%, negative = inhibition) at 10uM": -71.7},
      {"smiles": "C[C@@H](O)c1nc2ccccc2n1N", "hERG current change (%, negative = inhibition) at 10uM": 9.12},
      {"smiles": "CCOC(=O)C1=NN(c2cccc(Cl)c2)C2=NC(C)=C(C(=O)OC)C(c3cccs3)N12", "note": "(stereo not drawn)", "hERG current change (%, negative = inhibition) at 10uM": 6.72},
      {"smiles": "CCOC(=O)c1c(CN2CCC(C)CC2)n(C)c2cc(Br)c(OC)cc12", "hERG current change (%, negative = inhibition) at 10uM": 10.5},
      {"smiles": "Cc1cc(C)cc(NC(=S)NC2CC3CCCC(C2)N3Cc2cccs2)c1", "note": "(stereo not drawn)", "hERG current change (%, negative = inhibition) at 10uM": -52.9},
      {"smiles": "COCC1CCN(Cc2cn(Cc3ccccc3)nc2-c2cc3ccccc3o2)CC1", "hERG current change (%, negative = inhibition) at 10uM": -76.6},
      {"smiles": "O=C(CN1CCN(Cc2ccc(F)cc2)CC1)NCCc1ccccc1", "hERG current change (%, negative = inhibition) at 10uM": -13.6},
      {"smiles": "Cc1cc(Cl)ccc1OCC(=O)NC(=S)Nc1ccc(Cl)cn1", "hERG current change (%, negative = inhibition) at 10uM": 10.9},
      {"smiles": "CCN(CC)CCCNC(=O)C1CCC(CNS(=O)(=O)c2c(C)cc(C)cc2C)CC1", "note": "(stereo not drawn)", "hERG current change (%, negative = inhibition) at 10uM": -13.5},
      {"smiles": "COc1ccc2[nH]c3c(NCCCOC(C)C)ncnc3c2c1", "hERG current change (%, negative = inhibition) at 10uM": 9.68},
      {"smiles": "O=C(Nc1ccnn1C1CCN(Cc2cc3ccccc3[nH]2)CC1)C1CCOC1", "note": "(stereo not drawn)", "hERG current change (%, negative = inhibition) at 10uM": -31.5},
      {"smiles": "CC(CCc1ccccc1)NCc1cccc2ccccc12.O=C(O)C(=O)O", "note": "(stereo not drawn)", "hERG current change (%, negative = inhibition) at 10uM": -60.9},
      {"smiles": "COc1ccccc1C(O)P(=O)(OCC(C)C)c1ccc(N(C)C)cc1", "note": "(stereo not drawn)", "hERG current change (%, negative = inhibition) at 10uM": -0.204},
      {"smiles": "O=C(O)COc1cccc2nsnc12", "hERG current change (%, negative = inhibition) at 10uM": 4.42},
      {"smiles": "Cc1ccc(NC(=O)c2ccc3nccnc3c2)c(C)c1", "hERG current change (%, negative = inhibition) at 10uM": -2.58},
      {"smiles": "CCC(=O)Nc1c2c(nn1-c1ccc(OC)cc1)CS(=O)C2", "note": "(stereo not drawn)", "hERG current change (%, negative = inhibition) at 10uM": 9.94},
      {"smiles": "Cc1ccc(C)c(N2CCN(C(=O)c3ccc(CS(=O)Cc4cccc(Cl)c4)o3)CC2)c1", "note": "(stereo not drawn)", "hERG current change (%, negative = inhibition) at 10uM": -6.6},
      {"smiles": "CCN(CC)c1ccc(/C=N/NS(=O)(=O)c2ccc(CNC(C)=O)cc2)cc1", "hERG current change (%, negative = inhibition) at 10uM": 13.2},
      {"smiles": "Fc1ccccc1C1c2cccn2CCN1C(=S)Nc1cccc(Br)c1", "note": "(stereo not drawn)", "hERG current change (%, negative = inhibition) at 10uM": 12.9},
      {"smiles": "CCOC(=O)C1CCN(C(=O)c2cc3c(C)cc(C)cc3[nH]2)CC1", "hERG current change (%, negative = inhibition) at 10uM": -15.2},
      {"smiles": "OCC[C@H]1C[C@@H](O)[C@H](O)[C@]2(Cc3ccccc3CCO2)O1", "hERG current change (%, negative = inhibition) at 10uM": -0.537},
      {"smiles": "COc1ccccc1CNc1nc2ccccc2n1CCN1CCCCC1", "hERG current change (%, negative = inhibition) at 10uM": -61.5},
      {"smiles": "O=C(Nc1ccc(Cl)cc1)N(Cc1cccnc1)Cc1ccco1", "hERG current change (%, negative = inhibition) at 10uM": -63.9},
      {"smiles": "O=C(O)C1C2CCC(C2)C1C(=O)NCc1ccco1", "note": "(stereo not drawn)", "hERG current change (%, negative = inhibition) at 10uM": -8.3},
      {"smiles": "Cc1ccccc1OCc1nnc(SCC(=O)O)n1-c1ccccc1", "hERG current change (%, negative = inhibition) at 10uM": 14.4},
      {"smiles": "COc1cc(NC(=O)CCN2CCN(Cc3ccccc3)CC2)cc(OC)c1", "hERG current change (%, negative = inhibition) at 10uM": -20.1},
      {"smiles": "CC(=O)Nc1ccc(SCC(=O)Nc2oc(C)c3c(C)n[nH]c(=O)c23)cc1", "hERG current change (%, negative = inhibition) at 10uM": 8.72},
      {"smiles": "Cn1cc(CN2CCC(CO)CC2)c(-c2ccc(Oc3ccccc3)cc2)n1", "hERG current change (%, negative = inhibition) at 10uM": -67.5},
      {"smiles": "O=C(OCC(=O)N1CCN(C(=O)c2ccco2)CC1)c1ccccc1C(=O)c1ccccc1", "hERG current change (%, negative = inhibition) at 10uM": -34}
    ]}
  ]
}
